Assay results taken from the supplement of paper PMC11001985.
Unmarked numbers belong to inactive results.

Compound: C#CCNC(=O)CCSSCCC(=O)NCCc1ccc(C=O)c(C=O)c1
Test: lysine labeling ratio R10:1 (500 µM / 50 µM probe), SILAC-ABPP in living cells; higher = lower intrinsic lysine reactivity toward the probe, active = 2 or less
Details: HeLa; probe concentrations 500 vs 50 µM
How it was run: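 SILAC light and heavy living HeLa cells in PBS at room temperature were labelled with 50 µM or 500 µM of an alkyne-tagged, disulfide-linked lysine probe, with forward and reverse label swaps. Mixed lysates were clicked to biotin-azide, trypsin-digested, captured on neutravidin, DTT-released, alkylated and analysed by LC-MS/MS on a TIMS-TOF Pro. R is the filtered median high-probe/low-probe MS1 peptide ratio per lysine, then the median across forward and reverse replicates. Ratios are capped at 20.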

Chain of UniProt P41091 (P41091 whole entry): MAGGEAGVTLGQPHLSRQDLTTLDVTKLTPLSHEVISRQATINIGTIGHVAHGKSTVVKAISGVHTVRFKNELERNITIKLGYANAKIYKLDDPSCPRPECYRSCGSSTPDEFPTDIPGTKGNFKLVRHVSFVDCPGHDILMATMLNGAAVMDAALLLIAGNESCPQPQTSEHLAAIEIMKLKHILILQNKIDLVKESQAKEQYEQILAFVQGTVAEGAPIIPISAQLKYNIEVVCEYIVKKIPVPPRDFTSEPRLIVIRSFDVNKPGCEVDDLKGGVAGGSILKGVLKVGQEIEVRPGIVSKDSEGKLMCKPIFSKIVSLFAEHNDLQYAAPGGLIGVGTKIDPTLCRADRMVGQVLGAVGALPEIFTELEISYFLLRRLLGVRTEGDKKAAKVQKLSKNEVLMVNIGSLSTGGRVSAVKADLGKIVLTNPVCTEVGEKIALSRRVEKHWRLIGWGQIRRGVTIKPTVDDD
Chain of UniProt Q9NQC3 (Q9NQC3 whole entry): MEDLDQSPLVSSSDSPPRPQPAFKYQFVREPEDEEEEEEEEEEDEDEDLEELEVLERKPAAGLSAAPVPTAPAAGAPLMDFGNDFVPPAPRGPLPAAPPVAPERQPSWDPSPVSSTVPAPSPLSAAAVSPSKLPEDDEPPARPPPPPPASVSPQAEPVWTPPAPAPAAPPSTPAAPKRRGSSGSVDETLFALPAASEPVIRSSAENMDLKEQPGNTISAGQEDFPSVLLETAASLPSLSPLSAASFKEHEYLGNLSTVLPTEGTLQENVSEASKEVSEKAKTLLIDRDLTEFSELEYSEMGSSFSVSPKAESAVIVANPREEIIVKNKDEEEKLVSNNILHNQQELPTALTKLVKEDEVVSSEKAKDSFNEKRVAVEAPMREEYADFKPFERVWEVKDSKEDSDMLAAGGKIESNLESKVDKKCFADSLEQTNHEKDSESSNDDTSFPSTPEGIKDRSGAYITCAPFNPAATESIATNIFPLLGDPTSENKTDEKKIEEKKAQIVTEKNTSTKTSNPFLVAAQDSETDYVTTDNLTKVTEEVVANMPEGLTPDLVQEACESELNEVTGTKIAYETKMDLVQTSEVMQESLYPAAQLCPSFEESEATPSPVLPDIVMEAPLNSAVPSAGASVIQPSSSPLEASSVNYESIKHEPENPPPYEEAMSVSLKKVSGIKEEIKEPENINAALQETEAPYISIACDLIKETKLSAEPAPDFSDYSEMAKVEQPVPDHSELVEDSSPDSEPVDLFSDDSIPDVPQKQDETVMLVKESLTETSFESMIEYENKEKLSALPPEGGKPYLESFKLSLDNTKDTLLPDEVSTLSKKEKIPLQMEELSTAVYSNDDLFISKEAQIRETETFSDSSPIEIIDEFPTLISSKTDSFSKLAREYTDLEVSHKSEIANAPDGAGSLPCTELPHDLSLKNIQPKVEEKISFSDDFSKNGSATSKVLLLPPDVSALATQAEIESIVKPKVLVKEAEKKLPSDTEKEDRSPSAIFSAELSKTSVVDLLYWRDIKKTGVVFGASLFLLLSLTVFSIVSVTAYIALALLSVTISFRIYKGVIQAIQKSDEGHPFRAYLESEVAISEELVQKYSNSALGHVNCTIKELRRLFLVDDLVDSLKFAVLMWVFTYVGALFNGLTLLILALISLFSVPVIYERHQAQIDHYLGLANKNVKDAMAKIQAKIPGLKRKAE
Chain of UniProt P35579 (P35579 whole entry): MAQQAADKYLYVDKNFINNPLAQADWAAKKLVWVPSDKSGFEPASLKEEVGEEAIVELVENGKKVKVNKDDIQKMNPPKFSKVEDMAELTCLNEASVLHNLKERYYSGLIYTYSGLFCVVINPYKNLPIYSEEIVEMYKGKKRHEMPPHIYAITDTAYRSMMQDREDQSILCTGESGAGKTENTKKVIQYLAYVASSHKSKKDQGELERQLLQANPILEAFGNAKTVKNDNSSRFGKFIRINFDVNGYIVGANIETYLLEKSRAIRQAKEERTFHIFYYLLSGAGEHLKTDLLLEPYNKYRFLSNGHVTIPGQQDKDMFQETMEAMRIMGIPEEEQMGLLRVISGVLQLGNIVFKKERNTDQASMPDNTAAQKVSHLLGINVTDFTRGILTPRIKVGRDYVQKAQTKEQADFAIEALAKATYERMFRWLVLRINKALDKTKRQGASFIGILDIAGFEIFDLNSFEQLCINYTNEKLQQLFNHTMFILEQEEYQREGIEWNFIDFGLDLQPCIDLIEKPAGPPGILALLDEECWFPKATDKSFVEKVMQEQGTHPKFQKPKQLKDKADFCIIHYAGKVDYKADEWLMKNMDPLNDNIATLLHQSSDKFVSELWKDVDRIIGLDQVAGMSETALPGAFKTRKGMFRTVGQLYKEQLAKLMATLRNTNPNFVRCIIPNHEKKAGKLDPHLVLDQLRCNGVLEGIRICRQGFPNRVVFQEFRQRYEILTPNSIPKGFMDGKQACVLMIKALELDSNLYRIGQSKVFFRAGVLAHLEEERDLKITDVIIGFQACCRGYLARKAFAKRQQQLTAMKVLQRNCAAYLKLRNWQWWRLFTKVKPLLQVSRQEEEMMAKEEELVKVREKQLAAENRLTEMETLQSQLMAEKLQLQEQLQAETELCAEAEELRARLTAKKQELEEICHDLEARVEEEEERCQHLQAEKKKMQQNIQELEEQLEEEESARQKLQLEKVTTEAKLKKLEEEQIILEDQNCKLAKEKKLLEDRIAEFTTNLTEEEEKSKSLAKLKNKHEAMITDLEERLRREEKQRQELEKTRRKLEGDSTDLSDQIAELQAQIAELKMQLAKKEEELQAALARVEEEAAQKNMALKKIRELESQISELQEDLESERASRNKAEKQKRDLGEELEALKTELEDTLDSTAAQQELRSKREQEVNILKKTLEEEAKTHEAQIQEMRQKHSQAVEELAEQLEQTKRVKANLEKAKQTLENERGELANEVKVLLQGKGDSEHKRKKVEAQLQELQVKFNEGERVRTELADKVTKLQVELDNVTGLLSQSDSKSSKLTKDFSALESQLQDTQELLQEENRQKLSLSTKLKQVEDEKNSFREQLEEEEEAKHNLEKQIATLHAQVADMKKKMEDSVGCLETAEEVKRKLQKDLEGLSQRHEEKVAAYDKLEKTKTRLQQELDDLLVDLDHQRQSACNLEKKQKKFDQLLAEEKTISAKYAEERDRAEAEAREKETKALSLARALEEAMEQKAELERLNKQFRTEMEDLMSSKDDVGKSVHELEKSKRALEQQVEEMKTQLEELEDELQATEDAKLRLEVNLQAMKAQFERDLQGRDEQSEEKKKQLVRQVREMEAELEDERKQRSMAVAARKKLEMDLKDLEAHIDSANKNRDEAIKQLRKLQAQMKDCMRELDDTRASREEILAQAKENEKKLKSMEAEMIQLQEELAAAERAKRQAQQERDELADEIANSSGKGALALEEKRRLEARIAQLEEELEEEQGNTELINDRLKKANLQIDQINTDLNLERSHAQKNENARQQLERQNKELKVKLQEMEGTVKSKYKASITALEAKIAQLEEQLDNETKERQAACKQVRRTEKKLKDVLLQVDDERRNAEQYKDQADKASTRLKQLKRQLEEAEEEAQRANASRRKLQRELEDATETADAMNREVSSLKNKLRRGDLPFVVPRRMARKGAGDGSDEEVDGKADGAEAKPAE
Chain of UniProt Q9Y639 (Q9Y639 whole entry): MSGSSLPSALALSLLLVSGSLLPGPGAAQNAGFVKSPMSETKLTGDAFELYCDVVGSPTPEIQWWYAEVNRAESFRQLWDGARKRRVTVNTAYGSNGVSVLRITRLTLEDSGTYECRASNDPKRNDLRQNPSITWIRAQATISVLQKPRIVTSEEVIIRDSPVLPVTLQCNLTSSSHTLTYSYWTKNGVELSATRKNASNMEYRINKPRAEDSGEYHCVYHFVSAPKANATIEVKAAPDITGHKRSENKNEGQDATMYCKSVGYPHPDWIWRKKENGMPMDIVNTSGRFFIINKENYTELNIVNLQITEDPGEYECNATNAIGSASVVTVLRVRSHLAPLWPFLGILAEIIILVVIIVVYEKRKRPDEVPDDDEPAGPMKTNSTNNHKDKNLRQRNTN
Chain of UniProt P60174 (P60174 whole entry): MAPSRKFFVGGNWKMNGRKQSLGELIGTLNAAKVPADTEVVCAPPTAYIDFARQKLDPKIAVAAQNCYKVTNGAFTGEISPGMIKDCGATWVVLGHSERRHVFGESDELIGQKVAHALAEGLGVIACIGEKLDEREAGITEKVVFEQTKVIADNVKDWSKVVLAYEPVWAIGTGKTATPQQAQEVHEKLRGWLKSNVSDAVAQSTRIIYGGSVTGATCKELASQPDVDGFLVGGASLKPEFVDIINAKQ
Chain of UniProt P26599 (P26599 whole entry): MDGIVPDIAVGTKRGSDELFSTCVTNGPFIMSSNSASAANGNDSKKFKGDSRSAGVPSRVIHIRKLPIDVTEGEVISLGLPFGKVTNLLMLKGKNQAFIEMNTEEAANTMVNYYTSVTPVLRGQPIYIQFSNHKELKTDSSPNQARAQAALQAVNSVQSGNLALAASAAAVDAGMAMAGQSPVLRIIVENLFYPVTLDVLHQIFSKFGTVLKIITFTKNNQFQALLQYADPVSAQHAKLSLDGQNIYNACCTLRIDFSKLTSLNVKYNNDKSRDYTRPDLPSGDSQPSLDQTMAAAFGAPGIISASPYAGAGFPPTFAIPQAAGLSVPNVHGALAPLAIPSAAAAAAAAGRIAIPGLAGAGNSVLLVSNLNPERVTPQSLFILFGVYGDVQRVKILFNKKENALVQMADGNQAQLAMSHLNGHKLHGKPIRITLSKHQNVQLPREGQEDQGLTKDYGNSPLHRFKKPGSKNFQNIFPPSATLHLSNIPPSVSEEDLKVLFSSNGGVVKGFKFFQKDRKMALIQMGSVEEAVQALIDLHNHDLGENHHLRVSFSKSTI
Chain of UniProt Q9NP84 (Q9NP84 whole entry): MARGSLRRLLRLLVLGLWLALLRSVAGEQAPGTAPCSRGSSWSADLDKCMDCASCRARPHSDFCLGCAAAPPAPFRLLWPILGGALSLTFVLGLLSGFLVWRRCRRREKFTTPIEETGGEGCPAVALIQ

| Target | lysine labeling ratio R10:1 |
| --- | --- |
| EIF2S3 (lysine site: K70) (UniProt P41091) | 3.79 |
| ITGA6 (lysine site: K511) (UniProt P23229) | 14.7 |
| TPI1 (lysine site: K194) (UniProt P60174) | 1.22 (active) |
| MYH9 (lysine site: K1389) (UniProt P35579) | 2.38 |
| NPTN (lysine site: K244) (UniProt Q9Y639) | 8.84 |
| EGFR (lysine site: K487) (UniProt P00533) | 1.61 (active) |
| CACNA2D1 (lysine site: K649) (UniProt P54289) | 10.1 |
| SPTAN1 (lysine site: K1750) (UniProt Q13813) | 2.19 |
| SERPINH1 (lysine site: K334) (UniProt P50454) | 2.28 |
| PLXNA1 (lysine site: K1084) (UniProt Q9UIW2) | 2.49 |
| LNPEP (lysine site: K726) (UniProt Q9UIQ6) | 0.91 (active) |
| UniProt P26639 (lysine site: K712) | 1.83 (active) |
| ACTN4 (lysine site: K643) (UniProt O43707) | 7.08 |
| UniProt Q9NP84 (lysine site: K48) | 4.2 |
| RTN4 (lysine site: K1104) (UniProt Q9NQC3) | 1.32 (active) |
| PTBP1 (lysine site: K271) (UniProt P26599) | 2.72 |
| UniProt P62701 (lysine site: K106) | 2.28 |
